High-throughput results as filed in PubChem BioAssay.
SNCA expr inhib = reduces expression of the alpha-synuclein gene. HEK-293 SNCA-luciferase knock-in, luminescence, 24 h. Potency, µM (top dose mostly 57.2 µM), for the others: at the top dose activity change, negative = inhibition, usual class: inhibitors. hit rate 0.17% among 140,000;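 note: potency is the fitted concentration of half-maximal effect; plate controls were DMSO cells for no effect and cell-free wells for full effect; nearly all actives have a fitted effect of over 45% in size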
KDM5B inhibitor = blocks human KDM5B histone demethylase activity; Q9UGL1; KDM5B demethylase, FDH-coupled NADH fluorescence (FDH is formaldehyde dehydrogenase); Potency, µM (highest dose often 57.7 µM), hits mostly inhibitors; hit rate 2.6% among 220,000; AID 1347165; note: potency is the fitted concentration of half-maximal effect; 0% is about no effect; nearly all actives have a fitted effect of over 70% in size
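Measured: NADH fluorescence change, 30 min, RT. System: KDM5BΔAP 200 nM final, H3K4me3 peptide, α-KG, Fe(II), ascorbate, NAD⁺ plus FDH, pH 7.5 HEPES. Compounds: titrated, 10 min pre-incubation with enzyme.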
IP6K1 inhibitor = blocks human inositol hexakisphosphate kinase 1. Q92551. IP6K1 kinase, ADP-Glo luminescence, 2 h; stronger effect = lower value. activity change, % (series mostly up to about 58 µM). hit rate 0.81% among 140,000. AID 1645851; in the data active = activity change below about -25%; note: % is set by controls: 0 for no effect and ±100 for the full control effect
Target sequence (Q92551 whole entry, looked up): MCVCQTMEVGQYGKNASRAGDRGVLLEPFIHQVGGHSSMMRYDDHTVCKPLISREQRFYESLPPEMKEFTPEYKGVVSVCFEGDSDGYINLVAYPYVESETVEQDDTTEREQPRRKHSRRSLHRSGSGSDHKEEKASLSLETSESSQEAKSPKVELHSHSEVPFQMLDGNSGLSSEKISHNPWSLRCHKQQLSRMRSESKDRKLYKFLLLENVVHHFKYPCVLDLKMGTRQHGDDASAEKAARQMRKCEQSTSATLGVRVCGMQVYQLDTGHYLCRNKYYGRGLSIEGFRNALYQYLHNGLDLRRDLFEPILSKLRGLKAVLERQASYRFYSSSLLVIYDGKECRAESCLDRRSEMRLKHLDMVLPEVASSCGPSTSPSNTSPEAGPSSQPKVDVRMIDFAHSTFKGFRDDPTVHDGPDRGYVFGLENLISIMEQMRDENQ
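ADP-Glo luminescence measures ADP made by human IP6K1 during a 2 h RT reaction with ATP/IP6 (mix at 1.3 mM/130 uM); top library doses 57.5 and 19.1 uM final.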
SNCA viab count = cell viability loss counter-screen | HEK-293-SNCA-luc viability, GF-AFC fluorescence, 24 h | Potency, µM (titrated, usually from 57.1 µM), without a hit: at the top dose activity change, negative = cytotoxicity, actives largely listed as cytotoxic | hit rate 0.12% among 150,000 | AID 1671193;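 note: potency is the fitted concentration of half-maximal effect; 0% = DMSO-treated cells and -100% = medium-only wells without cells; nearly all actives have a fitted effect of over 30% in size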
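Cytotoxicity counterscreen: after 24 h compound treatment of genome-edited SNCA-luciferase HEK-293 cells, live-cell protease substrate GF-AFC read by fluorescence after 30 min; activity scaled between DMSO (0%) and medium-only (-100%), curves Hill-fitted.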
* marks the source's active call; other numbers are inactive results; i = inactive; ? = inconclusive; nt = no result shown; [ ] = remark or other dose. The list is not random: actives were taken first. Their share in the collection is about 2.8%. Unless noted, calls come from the whole dose curve; as a rule, active = well fitted curve in the direction sought with a large enough effect; inconclusive = small, poorly fitted or top-dose-only effect, or another doubt; inactive = no such curve, though single readings can be large; an effect the other way counts as inactive or inconclusive.

SMILES	SNCA expr inhib	KDM5B inhibitor	IP6K1 inhibitor	SNCA viab count
O=C1c2cc(N3CCOCC3)nc(-c3cccc(CO)c3)c2CN1Cc1ccccc1	-9.4%[87.6 µM]	35.5µM*	2.7	-13.4%[87.6 µM]
COc1ccc(S(=O)(=O)NC[C@@H]2C=C(C)[C@H](CC(=O)N3CCN(C)CC3)C[C@H]2C(C)C)cc1	-11.0%	i	13.0	-15.5%
Cn1nc(C2CCCC2)cc1NC(=O)c1ccccc1F	86.6%[87.6 µM]	nt	-0.7	6.1%[87.6 µM]
CN(C)c1cccc(C(=O)NC2CCN(c3cc(-c4ccc(F)cc4)[nH]n3)CC2)c1	233.8%	i	23.6	9.1%
COc1ccc(NC(=O)c2ccc3c(c2)NC(C)(CNc2ccccc2)CO3)cc1OC (configuration not stated)	?	35.5µM*	0.8	-22.3%[87.6 µM]
COc1ccc(NC(=O)N2CCc3c(C(=O)Nc4ccc5c(c4)OCO5)cccc32)cc1	7.94µM*	22.4µM*	-5.8	17.9%
COc1ccc(Cl)cc1NC(=O)CCC1CCCN(c2ccc(C(F)(F)F)cn2)C1 (configuration not stated)	-19.0%	28.2µM*	8.3	0.4%
COCCN1C(=O)c2ccccc2C(C(=O)NCCc2ccc(F)cc2)C12CCCC2 (configuration not stated)	25.3%	28.2µM*	4.0	-19.2%
CCC(=O)NCCCNC(=O)c1cc(-c2ccccc2)nc2ccccc12	nt	i	nt	nt
O=c1[nH]c(C2CCCN(Cc3ccccn3)C2)nn1-c1ccccc1 (configuration not stated)	?	22.4µM*	30.2	-28.7%[87.6 µM]
COc1ccc(CCNC(=O)c2cc([N+](=O)[O-])cc([N+](=O)[O-])c2)cc1OC	nt	i	nt	nt
CC(C)(C)c1nc(C(=O)N2CCN(c3ncccn3)CC2)n2ccccc12	15.9%	79.4µM*	-11.0	1.0%
CN(Cc1ccccc1)C(=O)c1ccc2c(c1)NC(C)(COc1ccccc1)CO2 (configuration not stated)	?	39.8µM*	10.6	?
COCCNC(=O)C(NC(=O)c1ccccc1)C1CCN(C(=O)C2CC2)CC1 (configuration not stated)	35.2%	17.8µM*	12.9	5.0%
O=C(c1nc(-c2ccsc2)c2ccccn12)N1CCN(c2ncccn2)CC1	-19.5%	25.1µM*	-3.9	2.3%
CCCCCCNC(=O)c1cc(-c2cccc(Br)c2)nc2ccccc12	nt	i	nt	nt
COc1ccc(OC2CCN(C3CCCC3)CC2)c(C(=O)NCCCN2CCCC2=O)c1	16.0%	31.6µM*	21.5	2.6%
C=CC(C)(O)CC/C=C(\C)COC1O[C@H](CO)[C@@H](O)[C@H](O)[C@H]1O (some centres not stated)	nt	nt	-34.3*	?
COc1ccc(CC(=O)N2CCC3(CC2)CN(c2ncccn2)CC3CO)cc1 (configuration not stated)	9.0%	?	15.5	1.9%
NC(=O)Cn1ccc2cc(OCC3CCN(C(=O)CC4CC4)CC3)cnc21	10.8%[87.6 µM]	35.5µM*	-11.7	1.0%[87.6 µM]
COCCOc1ccc2c(n1)CCN(C(=O)c1cccc(OC)c1)C2	?	i	-12.8	-2.1%[12.5 µM]
Cn1cc(C(C(=O)O)N2CCN(CCc3ccncc3)CC2)c2cc(C(=O)O)ccc21 (configuration not stated)	nt	i	nt	nt
CCCOc1nccnc1NC1CCN(C(=O)NCC)CC1	?	28.2µM*	2.6	-8.7%
O=C(NCc1cccc(F)c1)c1ccc2c(c1)CC(=O)N2Cc1ccccc1	12.6µM*	i	-3.5	-2.2%
Cc1noc([C@@H]2CN(Cc3ccccc3C)C[C@H]2CO)n1	1.2%	i	-9.4	-8.1%
SMILES	SNCA expr inhib	KDM5B inhibitor	IP6K1 inhibitor	SNCA viab count
CCCNC(=O)N1CC[C@@H](CC(=O)O)[C@@H](CC2=NCCc3cc(F)ccc32)C1	1.7%[87.6 µM]	31.6µM*	1.6	-0.2%[87.6 µM]
COc1ccc(S(=O)(=O)NC[C@@H]2C=C(C)[C@H](CC(=O)N3CCN(c4ccccn4)CC3)C[C@H]2C(C)C)cc1	?	28.2µM*	-4.5	?
COc1cc2c(cc1OC)C(C[C@H]1CN(C(=O)c3ccc(N(C)C)cc3)CC[C@H]1CC(=O)O)=NCC2	-25.3%	28.2µM*	12.2	5.3%
COCCN(C)C[C@H]1C[C@H](CO)CN(C(=O)c2[nH]nc(-c3ccccc3)c2C)C1	-3.2%	i	-3.9	-6.8%
O=C(O)CCC(=O)N[C@H]1CCN2C(=O)c3cc(-c4cccc(C(F)(F)F)c4)ccc3NC(=O)[C@H]12	-8.1%	i	-3.9	4.9%
Cn1ccc(NC(=O)c2ccc(-c3ncc4cnc(-c5cccc(F)c5)cn34)cc2)n1	-8.9%[87.6 µM]	?	-9.4	-8.9%[87.6 µM]
O=C(Cc1ccc(Cl)cc1)N1CCCN(c2cc(-c3ccccc3)[nH]n2)CC1	-25.8%	?	14.5	-10.1%
Cc1nc2cc(NS(=O)(=O)c3cc(F)ccc3F)ccc2o1	nt	i	nt	nt
O=C(N[C@@H]1CN(c2ncccn2)C[C@H]1CO)c1cccc(Cl)c1	19.0%	?	6.4	?
CC1=C[C@@H](CNC(=O)CC(C)(C)C)[C@H](C(C)C)C[C@H]1CC(=O)O	5.1%[87.6 µM]	28.2µM*	3.3	8.6%[87.6 µM]
